Experimental findings from PubChem BioAssay AID1851 (National Center for Advancing Translational Sciences (NCATS), 2009) are described below.

The structures appear in SMILES notation. Where “and” joins values, the source holds several entries; their conditions need not be identical. Equal values may be shown once. The campaign covered roughly 16,000 compounds. About 4,000 (25%) were called active. Another 26% or so got no clear call; they are omitted. The call rests on the fitted dose curve; in most records, active means well fitted curve in the direction sought with a large enough effect; inconclusive means small, poorly fitted or top-dose-only effect, or effect the other way; inactive means no such curve, though single readings can be large or run the other way. These entries were drawn from the full list. The source holds several records for some structures; these can differ, active in one and inactive in another.
On the % scale 0 is the no-effect control and ±100 the full control effect.

This test deals with Cytochrome P450 2C9 (Homo sapiens) (UniProt P11712). Description: Cytochrome panel assay with activity outcomes. Conditions: recombinant CYP, pro-luciferin dealkylation, luminescence, p450-cyp2c9; series mostly up to 57.1 µM.
Cytochrome P450 2C9 (Homo sapiens), sequence (P11712 whole entry, looked up): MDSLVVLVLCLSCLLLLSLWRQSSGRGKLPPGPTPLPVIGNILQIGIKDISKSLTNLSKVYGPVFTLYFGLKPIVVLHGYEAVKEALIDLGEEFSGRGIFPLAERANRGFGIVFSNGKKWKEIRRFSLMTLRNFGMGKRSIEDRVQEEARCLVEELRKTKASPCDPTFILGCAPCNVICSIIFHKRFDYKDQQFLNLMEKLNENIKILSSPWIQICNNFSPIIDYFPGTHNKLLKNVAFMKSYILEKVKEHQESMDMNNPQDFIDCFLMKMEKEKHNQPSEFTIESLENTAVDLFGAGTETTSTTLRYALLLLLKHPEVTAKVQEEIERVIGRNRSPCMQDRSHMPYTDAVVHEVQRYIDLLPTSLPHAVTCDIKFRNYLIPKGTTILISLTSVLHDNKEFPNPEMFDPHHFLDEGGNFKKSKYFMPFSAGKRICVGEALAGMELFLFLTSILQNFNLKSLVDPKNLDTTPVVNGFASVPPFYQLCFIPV
In general, AC50 refers to the concentration giving half of the maximal activity seen. On to `O=C(NNC(=O)C1CCCCC1)c1cnccn1`, for which the AC50 entry was “inactive”.
Regarding `CCN1CCCC1Cn1cnc2c([nH]c3ccc(C)cc32)c1=O` (stereo not given), the AC50 result is “inactive”.
Regarding `O=C(c1csnn1)N1CCC2(CC1)CN(Cc1cc(C(F)(F)F)cc(C(F)(F)F)c1)C2`, the AC50 result is “inactive”.
`C[C@@](N)(Cc1c[nH]c2ccccc12)C(=O)O`: the activity, negative = inhibition is -9.29% [at 11.4 µM] (inactive).
For `CS(=O)(=O)Nc1cccc(-c2cncnc2Nc2ccc(F)cc2)c1`, the activity, negative = inhibition was -8.15% [at 2.29 µM] (inactive).
Same read-out and setting: the same measure for `NCCCc1c(-c2ccccc2)nc(N)[nH]c1=O`: -12.1% [at 11.4 µM] (inactive).
For the compound `Nc1nc(SCc2ccccc2Cl)cc(C(=O)O)n1`, the activity, negative = inhibition is 0.0938% [at 11.4 µM] (inactive).
For `CC(=O)N1CCC[C@@]2(CCN(c3ccccc3)C2)C1`, the AC50 entry was “inactive”.
Same read-out and setting: the same measure for `COc1ccc(NC(=O)CSc2ccc3c4c(cccc24)C(=O)c2ccccc2-3)cc1`: 0.562 µM (active); for `O=C(CC1CCCCC1)N1CCC(c2nc(-c3ccc(S(=O)(=O)N4CCCC4)cc3)no2)CC1`: 7.94 µM (active); for `C=CCc1ccccc1OC[C@H](O)CNC(C)C`: “inactive”.
For the compound `CSc1c(-c2ccccc2)nc2ccccc2c1C(=O)O`, the AC50 result was “inactive”.
Turning to `COCC(=O)N1CCC2(CCCN(C(=O)Nc3cccc(F)c3)C2)CC1`, the AC50 entry is “inactive”.
As for `COc1cccc(-c2cncnc2NCc2cnc(C)cn2)c1`, the activity, negative = inhibition is 4.41% [at 2.29 µM] (inactive).
For `CC(C)C[C@@H](N)C(=O)Nc1ccc2ccccc2c1`, the activity, negative = inhibition is -7.85% [at 11.4 µM] (inactive).
On to `COc1ccccc1-c1cc(Nc2ccn[nH]2)ncn1`, for which the activity, negative = inhibition was -3.07% [at 2.29 µM] (inactive).
`CCn1nc(C(=O)Nc2ccccc2C)c(Cl)c1Cl`: the AC50 result was “inactive”.
On the same count and under the same terms, next, `CCOC(=O)N1CCC(NC(=O)CCC(=O)N2CCOc3ccccc32)CC1`: “inactive”; `CN(C)c1ncc2ncc(=O)n(Cc3ccc(F)cc3)c2n1`: 10 µM (active).
On the same count and under the same terms, the same measure for `Cc1cc(C)c[n+](CC(=O)c2cc3ccccc3oc2=O)c1`: “inactive”; for `CCCN1C(=O)/C(=C/c2ccc(C)s2)SC1=Nc1ccc(OC)cc1`: 7.94 µM (active); for `Cc1noc(NS(=O)(=O)c2ccc(N/C=C/C(=O)c3ccc4c(c3)OCO4)cc2)c1C`: 12.6 µM (active).
On the same count and under the same terms, next, `Clc1ccc(C(c2nnnn2C2CCCC2)N2CCN(Cc3ccncc3)CC2)cc1` (stereo not given): 1.12 µM (active).
For the compound `O=C(c1cnccn1)N1CCC2(CCCN(c3cccc(-c4ccccc4)c3)C2)CC1`, the AC50 is 20 µM (active).
Still for that read-out and setting: the same measure for `CCSc1nnc(-c2ccc(Cl)cc2)c2ccccc12`: 2 µM (active).
Regarding `Cn1c(=O)n(C)c2cc([N+](=O)[O-])c(N3CCN(C(=O)c4ccccc4Cl)CC3)cc21`, the AC50 entry is “inactive”.
Same read-out and setting: next, `COc1ccc(CC(=O)NC(=S)Nc2ccc(S(=O)(=O)NC(C)(C)C)cc2)cc1`: 8.91 µM (active); `NC(N)=N[C@H](CCC(=O)O)C(=O)O`: “inactive”; `CCC/C=C(\CCC)C(NC(=O)c1ccc(C(F)(F)F)cc1)c1ccc(C(F)(F)F)cc1` (stereo not given): “inactive”.
Same read-out and setting: next, `O=C(Nc1cc(C(=O)Nc2ccc(S(=O)(=O)O)cc2S(=O)(=O)O)cc(C(=O)Nc2ccc(S(=O)(=O)O)cc2S(=O)(=O)O)c1)Nc1cc(C(=O)Nc2ccc(S(=O)(=O)O)cc2S(=O)(=O)O)cc(C(=O)Nc2ccc(S(=O)(=O)O)cc2S(=O)(=O)O)c1`: “inactive and 7.94 µM (active)”.
On the same count and under the same terms, the same measure for `COC(=O)N1CCC2(CC1)CCN(c1ccccc1)CC2`: “inactive”; for `O=C(CSc1nc2ccccc2c(=O)n1NC(=O)Cc1ccccc1)NCc1ccccc1Cl`: 0.398 µM (active).
As to `COc1cc(C2C(C(=O)c3ccc(C)o3)=C(O)C(=O)N2CCc2ccccc2)ccc1O` (stereo not given), the AC50 was 7.08 µM (active).
Still for that read-out and setting: next, `N=C(N)SCCN`: “inactive”.
On to `C/C(=N\N1CCN(C2c3ccccc3-c3ccccc32)CC1)c1cccnc1`, for which the AC50 is 0.562 µM (active).
Take `CN1CCN(c2ncnc3ccc(-c4ccc(C(=O)N(C)C)cc4)cc23)CC1`: the activity, negative = inhibition was 17.4% [at 2.29 µM] (inactive).
For the compound `Nc1ccc(Nc2ccccc2)cc1`, the AC50 was 8.91 µM (active).
For the compound `COc1ccc(C[C@@H]2C(=O)N[C@H](C)C(=O)N(C)[C@@H]3Cc4ccc(cc4)Oc4cc(ccc4O)C[C@H](C(=O)N[C@@H](C)C(=O)N[C@H](C)C(=O)N2C)N(C)C3=O)cc1`, the activity, negative = inhibition was 3.77% [at 11.4 µM] (inactive).
Consider `OCCNc1nc(SCc2ccccc2)nc2sc3c(c12)CCC3`, for which the AC50 was 7.94 µM (active).
For `CN(C)c1ncc2nc(-c3ccccc3)c(=O)n(CCC#N)c2n1`, the AC50 result is “inactive”.
Same read-out and setting: the same measure for `CC(=O)N1N=C(c2cccc([N+](=O)[O-])c2)OC1c1ccccc1Cl` (stereo not given): 0.891 µM (active).
Still for that read-out and setting: next, `COc1ccc2c(c1OC)C(=O)OC2[C@H]1c2c(cc3c(c2OC)OCO3)CCN1C` (stereo not given in full): 5.01 µM (active) and 2.51 µM (active); `CCOC(=O)CCc1c(C)nc2ncnn2c1C`: “inactive”.
Same read-out and setting: next, `C[C@H]1[C@@H](O)[C@@H](C)\C=C/C=C\C=C/C=C\C=C/C=C\C=C/[C@@H](O[C@H]2O[C@@H](C)[C@@H](O)[C@@H](N)[C@@H]2O)C[C@@H]2O[C@](O)(C[C@@H](O)C[C@@H](O)[C@@H](O)CC[C@@H](O)C[C@@H](O)CC(=O)O[C@H]1C)C[C@@H](O)[C@H]2C(=O)O` (stereo in doubt): “inactive”; `CCOC(=O)C1CCCN(C(=O)CCCOc2cc(=O)n(C)c3ccccc23)C1` (stereo not given): “inactive”.
Consider `COC(=O)[C@@]1(Cc2ccc(F)cc2)[C@H]2c3cc(C(=O)N(C)C)n(Cc4ccc(C)c(F)c4F)c3C[C@H]2CN1C(=O)c1ccccc1`, for which the AC50 is 25.1 µM (active).
For the compound `Cc1cc2c(nc1C)CCCN2C[C@H](O)CN1CCCc2nc(-c3ccc(Br)cc3)ccc21`, the AC50 is 2.51 µM (active).
Turning to `O=C(O)CSc1nc2ccccc2[nH]1`, the activity, negative = inhibition is -8.67% [at 11.4 µM] (inactive).
As for `COc1ccccc1-c1nc(Nc2ccncc2)c2ccccc2n1`, the activity, negative = inhibition was -28.7% [at 2.29 µM] (inactive).
As for `Cc1cc(C(C)(C)C)cc(C)c1CC1=NCCN1`, the AC50 result is “inactive”.
The same measure, in the same setting: the same measure for `COc1ccc(C(=O)CN2C(=O)NC(C)(c3ccccc3)C2=O)cc1OC` (stereo not given): 3.55 µM (active); for `CCOC(=O)CSc1ncc(OC)c(Sc2ccc(Cl)cc2)n1`: 0.891 µM (active).
As to `COc1cccc([C@H]2Oc3ccc(OC)cc3/C(=N\O[C@@H](C)c3cn([C@H](CO)Cc4ccccc4)nn3)[C@@H]2O)c1`, the AC50 is 1.58 µM (active).
In the case of `CN(C)C(=O)c1ccc(-c2ccc3ncnc(NCCN4CCOCC4)c3c2)cc1`, the activity, negative = inhibition was 1.81% [at 2.29 µM] (inactive).
Still for that read-out and setting: the same measure for `CC(C)c1cc(C(F)(F)F)nc(NNc2nc(C(C)C)cc(C(F)(F)F)n2)n1`: -27.5% [at 11.4 µM] (inactive).
Take `COc1cccc(-n2ccnc2SCC(=O)Nc2nccs2)c1`: the AC50 was 11.2 µM (active).
Same read-out and setting: the same measure for `O=C(c1cc(C(F)(F)F)cc(C(F)(F)F)c1)N1CCC[C@@]2(CCN(Cc3ccncc3)C2)C1`: 0.0794 µM (active); for `CCOC(=O)C1CCCN(C(=O)/C=C/c2cccc([N+](=O)[O-])c2)C1` (stereo not given): “inactive”; for `N#Cc1ccccc1NC(=O)Nc1cccs1`: “inactive”.
The same measure, in the same setting: next, `Clc1ccc(C2=C3CCCCn4c(-c5ccccc5)c[n+](c43)C2)cc1`: “inactive”.
